Experiment: binders of probe aHhip on microarray, primary screen, stem cell growth factor project, biochemical, small-molecule microarray, fluorescence 635/667 (AID 1087);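 note: score merges spot fluorescence at 667nm with spot signal to noise ratio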
Conditions: higher = more signal
Compound `CC(C)(C)OC(=O)CC[C@@]1(C(=O)NCc2ccccc2)N=C(c2ccc(OCCCO)cc2)O[C@@H]1c1ccccc1` has a composite z-score of -0.304. `C[C@@H]1CC[C@H]2C(=O)N3CCC[C@H]3C(=O)N2[C@H]1c1ccc(Br)cc1` showed a composite z-score of 0.0274. `C=CCNC(=O)[C@H]1[C@@H]2C(=O)O[C@@H](c3ccccc3)[C@@H](c3ccccc3)N2[C@@H](c2ccc(O)cc2)[C@]12C(=O)Nc1ccc(C#CCNC(N)=O)cc12` showed a composite z-score of -0.21. Work on `O=C(NCc1ccccc1)[C@@]1(Cc2ccccc2)COC(c2ccc(OCCCO)cc2)=N1` yielded a composite z-score of 0.113. For `COc1ccc(C(=O)Nc2ccc(CN3C(=O)[C@]4(O[C@H](CCn5cc(CCO)nn5)[C@@H]([Si](C)(C)c5ccc(OC)cc5)[C@@H]4C)c4ccccc43)cc2)cc1`, the composite z-score was -0.0645. `O=C1C2C=CC(C(O)c3ccccc3)N(n3cnnc3)C2C(=O)N1Cc1ccccc1` (stereo unspecified) showed a composite z-score of -0.16. Compound `O=C1c2ccccc2[C@](Cc2ccccc2I)(C(=O)NCC(F)(F)F)[C@H](c2ccc(CO)cc2)N1Cc1ccccc1C(F)(F)F` has a composite z-score of -0.466. With `COCCCNC(=O)[C@@]1(Sc2ccc(C)cc2)CC(=O)N(Cc2cc(C(F)(F)F)cc(C(F)(F)F)c2)[C@@H]1c1ccc(CO)cc1I` the composite z-score was 1.67. For `CC1CC/C=C\[C@H]2OC34C=CCN(Cn5nnc6ccccc65)C(=O)[C@H]3N(C(C)CO)C(=O)[C@@H]4C2C(=O)O1` (stereo partly specified), the composite z-score was 0.0373. With `COCCOC(=O)N1C(=O)[C@@]2(c3cc(C#CCNC(N)=O)ccc31)[C@H](C(=O)N1CCCCCCC1)[C@H]1C(=O)O[C@H](c3ccccc3)[C@H](c3ccccc3)N1[C@@H]2c1ccccc1OCCO` the composite z-score was 0.851. For `CO[C@H]1COC(=O)CC=C[C@H](C)[C@@H](OC)COC(=O)CC=C[C@@H]1C`, the composite z-score was -0.0994. With `C=CCNC(=O)[C@H]1[C@@H]2C(=O)O[C@@H](c3ccccc3)[C@@H](c3ccccc3)N2[C@@H](c2ccccc2OCCO)[C@]12C(=O)N(C(=O)OCCOC)c1ccc(C#CCC(C(=O)OC)C(=O)OC)cc12` the composite z-score was 0.276. Compound `CCc1cccc(NC(=O)O[C@H]2[C@H](OC(=O)Nc3ccccc3)[C@@H](OC(=O)Nc3ccccc3)[C@@H](OC)O[C@@H]2CO)c1` has a composite z-score of -0.0831. With `O=C1O[C@@H](c2ccccc2)[C@@H](c2ccccc2)N2[C@@H](c3ccccc3OCCO)[C@]3(C(=O)Nc4ccc(C#CC5=CCCCC5)cc43)[C@@H](C(=O)O)[C@H]12` the composite z-score was -0.226. In the case of `O=C1C[C@@](C(=O)NCCN2CCOCC2)(c2ccc([N+](=O)[O-])cc2)[C@@H](c2ccc(CO)cc2)N1C1CCCCC1`, the composite z-score is reported as 0.0053. For `C[C@H]1NC(=O)[C@@H](C)NC(=O)[C@@]23C(=O)N[C@@H](Cc4ccccc4)C2[C@H](C)[C@@]2(C)O[C@H]2C3/C=C/C/C=C\CNC1=O` (stereo partly specified), the composite z-score was -0.34. `CCC#CCN(Cc1ccccc1Br)[C@H](/C=C/c1ccccc1)[C@@H](O)Cc1ccccc1` gave a composite z-score of -0.271. `C=C(COC)/C(=C/C[C@@H](OC(C)=O)c1cccc(OCCO)c1)c1cc(C(=O)OC)ccc1OC` showed a composite z-score of 0.0274. In the case of `O=C/C=C/c1ccccc1Cl`, the composite z-score is reported as 0.171. With `Cc1ccc(S(=O)(=O)c2cc3oc2CC[C@@H](CO)NC(=O)N(C)Cc2cn(nn2)C[C@H](Cc2ccccc2)NC3=O)cc1` the composite z-score was -0.194. Work on `O=C1O[C@H](c2ccccc2)[C@H](c2ccccc2)N2[C@H]1[C@@H](C(=O)Nc1nc3ccccc3s1)[C@]1(C(=O)Nc3ccc(C#CC4=CCCCC4)cc31)[C@H]2c1ccccc1OCCO` yielded a composite z-score of -0.0726. `C=CCC1=C[C@H]2[C@H]([C@@H]3C=C[C@]2(CC=C)C(=O)[C@]32CO2)[C@@]2(CO2)C1=O` gave a composite z-score of 0.0542. Compound `CC(C)N1CC=CC23O[C@@H]4/C=C\CCCOC(=O)C4[C@H]2C(=O)N(CCO)[C@@H]3C1=O` (stereo partly specified) has a composite z-score of -0.257. Work on `C=CCC(OC(C)=O)[C@@H]1[C@@H](N(Cc2cc3ccccc3o2)C(=O)Cc2ccc(F)cc2)c2cc(OCCCO)ccc2N1C(=O)c1ccc(-c2ccccc2)cc1` (stereo partly specified) yielded a composite z-score of -0.0645. Work on `C=CCc1cccc([C@H]2N[C@H](C(=O)O)CC[C@@H]2C)c1` yielded a composite z-score of 0.122. `CCOC(=O)C[C@H]1[C@H](OC(=O)Cc2ccc3c(c2)OCO3)[C@@H](NC(=O)c2ccc3ccccc3c2)c2cc(OCCCO)ccc2N1C(=O)Cc1ccc(OC)cc1` showed a composite z-score of 0.0274.
